This is a sample that favours compounds with a hit; in the whole collection about 1.6% have one here.
KCNQ2 inh: rat KCNQ2 potassium channel inhibitors, primary screen, cell-based, CHO-K1, FluxOR thallium flux, B-score | B-score at 10 µM | Potassium voltage-gated channel subfamily KQT member 2 (Rattus norvegicus), O88943 | 20 min; stronger effect = lower value | actives 1.1% (n = 310,000);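 active = fluorescence ratio B-score at most minus 3 library SDs, with starting brightness B-score within 2 library SDs, cut at about -5.5 in these data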
KCNQ2 pot: potentiators of rat KCNQ2 potassium channel | Potassium voltage-gated channel subfamily KQT member 2 (Rattus norvegicus), O88943 | CHO-K1 KCNQ2, FluxOR thallium flux fluorescence; stronger effect = higher value | actives 0.54% (n = 310,000) | B-score at 10 µM;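 active = fluorescence ratio B-score at least 3 SD of library B-scores, with initial fluorescence B-score within 3 of them, cut at about 5.3 in these data; same plate scores as AID 2156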;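 note: B-score of peak minus minimum over baseline fluorescence ratio after K+ and Tl+ stimulus; positive B-score means potentiation of KCNQ2 with more thallium influx and brighter signal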
Kir21 conf inh: mouse Kir2.1 channel blockers, retest, confirmation, cell-based, FluxOR thallium flux, duplicate. Kir2.1-expressing cells, FluxOR thallium flux fluorescence; stronger effect = lower value. actives 41% (n = 2,300). Tl flux remaining, % of negative control (stronger effect = lower value), % at 10 µM. shares compounds with KCNQ2 pot;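 active = Primary-screen hit whose thallium flux fell at least 3 control SD below untreated wells in both duplicates, with normal baseline fluorescence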
HEK293 ctr: counter-screen for Kir2.1 inhibitors: effect in parental HEK293 cells. shares compounds with KCNQ2 pot. FluxOR thallium flux fluorescence; 0% = unstimulated blank wells. FluxOR signal as % of negative control (100 = no effect), % at 10 µM. actives 19% (n = 2,300). AID 2105;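 active = dye signal at least 3 control SD above or below untreated wells in both duplicates, raw fluorescence within 3, either direction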;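 note: percent is based on the flux ratio of peak minus minimum fluorescence over baseline F0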
CHO-K1 ctr: nonspecific thallium flux increase in parental CHO-K1, confirmation, counter-screen for KCNQ2 potentiator project, cell-based, FluxOR thallium flux, duplicate; shares compounds with KCNQ2 pot; parental CHO-K1 cells, FluxOR thallium flux fluorescence; zero = vehicle mean+3SD, 100% = vehicle-minus-blank window; activity increase over 3SD of controls, % at 10 µM; actives 43% (n = 1,200); AID 2282, 2010;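 active = signal rise of at least 3 SD above the untreated control mean, in both duplicate wells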;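 note: counter screen of KCNQ2 potentiator hits so any rise reflects channel-independent effects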
KCNQ1 sel pot: human KCNQ1 channel potentiation off-target, confirmation, selectivity assay for KCNQ2 potentiator project, cell-based, CHO, FluxOR thallium flux | shares compounds with KCNQ2 pot | CHO KCNQ1 stable, FluxOR thallium flux fluorescence; beyond 3SD, as % of vehicle-control signal | activation over 3SD threshold, % at 10 µM | actives 28% (n = 1,200) | AID 2283, 2010;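 active = fluorescence ratio rise of at least 3 SD of vehicle wells above their mean, in both replicate wells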
Target sequence (P51787 whole entry, looked up): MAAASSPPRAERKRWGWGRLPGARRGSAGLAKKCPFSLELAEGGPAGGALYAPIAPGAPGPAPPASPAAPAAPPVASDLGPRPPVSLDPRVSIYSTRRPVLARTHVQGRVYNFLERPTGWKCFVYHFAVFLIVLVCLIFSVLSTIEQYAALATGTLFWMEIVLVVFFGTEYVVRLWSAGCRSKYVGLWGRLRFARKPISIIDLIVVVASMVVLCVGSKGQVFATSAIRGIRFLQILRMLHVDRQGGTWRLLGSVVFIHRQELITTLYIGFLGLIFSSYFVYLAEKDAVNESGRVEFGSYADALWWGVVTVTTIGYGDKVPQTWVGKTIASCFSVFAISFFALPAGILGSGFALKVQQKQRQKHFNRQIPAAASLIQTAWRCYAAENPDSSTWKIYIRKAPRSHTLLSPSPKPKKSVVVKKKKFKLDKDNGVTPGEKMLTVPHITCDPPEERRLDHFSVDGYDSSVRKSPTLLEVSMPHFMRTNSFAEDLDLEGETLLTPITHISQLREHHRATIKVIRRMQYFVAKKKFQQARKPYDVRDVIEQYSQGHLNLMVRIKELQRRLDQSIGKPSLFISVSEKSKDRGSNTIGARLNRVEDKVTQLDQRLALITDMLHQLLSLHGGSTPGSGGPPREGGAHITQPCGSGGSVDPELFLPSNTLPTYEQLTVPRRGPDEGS
KCNQ2 pot confirm: rat KCNQ2 channel potentiators, confirmation, cell-based, CHO, FluxOR thallium flux, duplicate | shares compounds with KCNQ2 pot | CHO-KCNQ2 cells, FluxOR thallium flux fluorescence | potentiation, less the hit threshold, % at 10 µM | actives 68% (n = 1,200) | AID 2287, 2010;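 active = fluorescence ratio rising 3 SD or more over the vehicle control mean in both replicates, plus primary screen hit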;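 note: peak minus minimum thallium fluorescence divided by baseline after K/Tl stimulus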
Kir2-1 sel: mouse Kir2.1 channel activation off-target, confirmation, selectivity assay for KCNQ2 potentiator project, cell-based, HEK293, FluxOR thallium flux. HEK293 Kir2.1, FluxOR thallium flux fluorescence. actives 2% (n = 1,200). shares compounds with KCNQ2 pot. activity over 3SD threshold, % at 10 µM. AID 2345, 2010;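 active = fluorescence ratio rise of at least 3 SD above the vehicle-control mean, seen in both replicates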
KCNQ2 W236L pot: potentiators of retigabine-insensitive KCNQ2 W236L, mechanism study for KCNQ2 potentiator project, cell-based, rat KCNQ2 W236L, CHO, automated patch clamp; actives 10% (n = 940); current increase over 3SD of negative controls (%), stronger effect = higher value, % at 25 µM; automated patch clamp current; shares compounds with KCNQ2 pot;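 active = current increase at least 3 SD of the untreated controls above them in both duplicate recordings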
Each line names hits and unclear results; the compound was inactive in the other large screens (follow-up assays come after a bar, where shown).

Clc1ccc(C[n+]2c(-c3ccccc3)cc(-c3ccccc3)cc2-c2ccccc2)cc1	KCNQ2 inh -7.2 | Kir21 conf inh 17% | HEK293 ctr inactive
CCn1nc(/C=C/c2ccccc2)nc2c(=O)n(C)c(=O)nc1-2	KCNQ2 pot 7.9 | Kir21 conf inh inactive | HEK293 ctr inactive | CHO-K1 ctr 5.3 | KCNQ1 sel pot inactive | KCNQ2 pot confirm 3.5 | Kir2-1 sel inactive | KCNQ2 W236L pot inactive
COc1cccc(CNCCc2c[nH]c3ccccc23)c1	none
CC(C)(C#CCCCCC#CC(C)(C)[N+](C)(C)C)[N+](C)(C)C	none
NC(N)=N/N=C/c1ccc(N(c2ccccc2)c2ccccc2)cc1	none | Kir21 conf inh inactive | HEK293 ctr inactive
CN(C)CCN(C(=O)COc1ccc(Cl)cc1)c1nc2cc3c(cc2s1)OCO3	none (no result: KCNQ2 pot)
COc1ccc(Cc2nccc3cc(OC)c(OC)cc23)cc1OC	none (no result: KCNQ2 pot) | Kir21 conf inh 43.0% | HEK293 ctr inactive
O=C(CCNC(=O)N1C[C@H]2C[C@@H](C1)c1cccc(=O)n1C2)Nc1cccc(Cl)c1	none (no result: KCNQ2 pot)
COc1cc(C)c(CNCCc2c[nH]c3ccccc23)cc1C	none (no result: KCNQ2 pot) | Kir21 conf inh 40% | HEK293 ctr inactive
CCN(CC)P(=O)(NC(=O)c1cccn1C)N(CC)CC	none (no result: KCNQ2 pot)
C=CCn1c(O)c(C(CC)=NCC2CCCO2)c(=O)[nH]c1=O (stereo not drawn)	none
CC(=O)OC(C)(C)/C=C/C(=O)C(C)(O)C1[C@H](O)C[C@@]2(C)C3CC=C4C(CC[C@@H](O)C4(C)C)[C@]3(CO)C(=O)C[C@]12C (stereo partly drawn)	KCNQ2 pot 7.1 | Kir21 conf inh inactive | HEK293 ctr inactive | CHO-K1 ctr inactive | KCNQ1 sel pot inactive | KCNQ2 pot confirm 9.0 | Kir2-1 sel inactive | KCNQ2 W236L pot inactive
O=C(CCCN1CCC2(CC1)C(=O)NCN2c1ccccc1)c1ccc(F)cc1	KCNQ2 pot 6 | Kir21 conf inh inactive | HEK293 ctr inactive | CHO-K1 ctr 5.3 | KCNQ1 sel pot 64 | KCNQ2 pot confirm 17 | Kir2-1 sel inactive | KCNQ2 W236L pot inactive
CC(C)c1ccc(-n2c(O)c(C=NCCN3CCNCC3)c(=O)[nH]c2=S)cc1	none
CCNC(=O)NNC(=O)C1CC(c2cccnc2)=NO1 (stereo not drawn)	none
CC(NCc1ccc(Cl)c(Cl)c1)C(O)c1ccccc1 (stereo not drawn)	none (no result: KCNQ2 pot)
CCCC(=O)C1C(=O)NC(=O)NC1=O	none (no result: KCNQ2 pot)
CN1CC(C(=O)c2ccccc2)C(c2ccccc2)C1 (stereo not drawn)	none
Cc1nc2ccc(Cl)cc2c(=O)n1-c1cccc(Cl)c1	none (no result: KCNQ2 pot)
CN[C@@H]1C[C@@H](c2ccc(Cl)c(Cl)c2)c2ccccc21	none (no result: KCNQ2 pot) | Kir21 conf inh 28% | HEK293 ctr inactive
COc1ccc(CNCCc2c[nH]c3ccccc23)c(OC)c1C	none | Kir21 conf inh 46% | HEK293 ctr inactive
COc1ccc(C2=NS(=O)(=O)N(C)C(C(=O)N3CCC4(CC3)OCCO4)=C2)cc1OC	none
CCOC(C[n+]1c(-c2ccccc2)cc(C)cc1-c1ccccc1)OCC	none
COc1ccc(/C=N\N=C(N)N)cc1	none
CC(C)(C)NC(=S)N1CCn2cccc2C1c1cccnc1 (stereo not drawn)	none (no result: KCNQ2 pot)
COc1cccc(CNCCc2ccccc2)c1OC	none
CN1CC(C(=O)c2cccc(C(F)(F)F)c2)C(c2ccc(Cl)cc2)C1 (stereo not drawn)	none (no result: KCNQ2 pot) | Kir21 conf inh 41.5% | HEK293 ctr 59.0%
CCOC(=O)Cn1cc(C(=O)c2ccccc2)c2ccccc21	none
N#CC(C#N)=NNc1ccc(-n2ccc(C(F)(F)F)n2)cc1	none | Kir21 conf inh 60% | HEK293 ctr 73%
COc1ccc2ccccc2c1CNCCc1ccccc1	none (no result: KCNQ2 pot) | Kir21 conf inh 38% | HEK293 ctr inactive
O=c1cccc2n1CC1CC2CN(C(c2ccccc2)c2sc3ncnn3c2O)C1 (stereo not drawn)	none (no result: KCNQ2 pot)
COc1ccc(CNCCc2ccccc2F)c(OC)c1C	none
CCOc1ccc2c(c1)c(C(C)=O)c(C)n2Cc1ccco1	none (no result: KCNQ2 pot)
CCOC(=O)c1cc(C(O)(C(=O)OC)C(F)(F)F)c(/N=C/N(C)C)o1 (stereo not drawn)	none
C[n+]1c(-c2ccccc2)cc(-c2ccc(O)cc2)cc1-c1ccccc1	none
CN1CC(C(=O)c2ccc([N+](=O)[O-])cc2)C(c2ccc(Cl)cc2)C1 (stereo not drawn)	none (no result: KCNQ2 pot)
O=C(Cn1ncc2c3ccccc3n(Cc3cccc(Cl)c3)c2c1=O)N1CCC2(CC1)OCCO2	KCNQ2 pot 13 | Kir21 conf inh inactive | HEK293 ctr inactive | CHO-K1 ctr 109 | KCNQ1 sel pot inactive | KCNQ2 pot confirm 58 | Kir2-1 sel inactive | KCNQ2 W236L pot inactive
C=Cn1ccnc1P(=S)(c1nccn1C=C)C1CCCCC1	none (no result: KCNQ2 pot)
COc1ccc(-n2c(O)c(C=NCc3ccc4c(c3)OCO4)c(=O)[nH]c2=O)cc1	none (no result: KCNQ2 pot)
O=C(c1ccc(F)cc1)C(Cc1ccccc1)N1CCCCC1 (stereo not drawn)	none
COc1ccc(-n2c(/C=C/c3ccc(O)cc3)nc3ccccc3c2=O)cc1	none (no result: KCNQ2 pot)
COc1ccccc1N1CCN(Cc2cnc(-c3ccccc3)[nH]2)CC1	none (no result: KCNQ2 pot)
O=C(CCNC(=O)N1C[C@H]2C[C@@H](C1)c1cccc(=O)n1C2)Nc1ccc(F)cc1	none (no result: KCNQ2 pot)
Fc1ccc(C[n+]2c(-c3ccccc3)cc(-c3ccccc3)cc2-c2ccccc2)cc1	KCNQ2 inh -6.3 | Kir21 conf inh 24% | HEK293 ctr inactive

Screens deposited in PubChem BioAssay by Johns Hopkins Ion Channel Center.
